From PubChem
CendR NRP1 mod: modulators of CendR peptide binding to human neuropilin-1; O14786; FAM-RPARPAR peptide binding to NRP-1, fluorescence polarization; inhibition, % at 25 µM; actives 0.85% (n = 360,000); AID 602438;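 active = inhibition or corrected inhibition above about 18%, plus a signal ratio from 0.5 to 1.5, limit read from the data, passing the limit was not always enough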
CRFR2-BP antag: antagonists of CRF-binding protein/CRF-R2 receptor complex. actives 0.59% (n = 350,000). HEK293 CRF-R2/CRF-BP, CRF-induced calcium fluorescence. inhibition, % at 11.8 µM;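 active = inhibition of the ligand-induced calcium signal above about 50% at the single tested concentration, limit read from the data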
NadD inh: inhibitors of Staphylococcus aureus NadD; actives 0.78% (n = 360,000); purified NadD enzyme, colorimetric absorbance read-out; AID 602399; inhibition, % at 20 µM; in the data active = inhibition above about 26%
FAS-TE inh: inhibitors of human fatty acid synthase thioesterase domain; P49327; recombinant FAS-TE, OMFH fluorogenic substrate, fluorescence endpoint; inhibition, % at 15 µM; actives 0.67% (n = 360,000); AID 602261;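 active = compounds whose normalised, plate-corrected inhibition of enzyme fluorescence in the single-dose primary screen is 50% or more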
Target sequence (P49327 whole entry, looked up, the tested form may be a part): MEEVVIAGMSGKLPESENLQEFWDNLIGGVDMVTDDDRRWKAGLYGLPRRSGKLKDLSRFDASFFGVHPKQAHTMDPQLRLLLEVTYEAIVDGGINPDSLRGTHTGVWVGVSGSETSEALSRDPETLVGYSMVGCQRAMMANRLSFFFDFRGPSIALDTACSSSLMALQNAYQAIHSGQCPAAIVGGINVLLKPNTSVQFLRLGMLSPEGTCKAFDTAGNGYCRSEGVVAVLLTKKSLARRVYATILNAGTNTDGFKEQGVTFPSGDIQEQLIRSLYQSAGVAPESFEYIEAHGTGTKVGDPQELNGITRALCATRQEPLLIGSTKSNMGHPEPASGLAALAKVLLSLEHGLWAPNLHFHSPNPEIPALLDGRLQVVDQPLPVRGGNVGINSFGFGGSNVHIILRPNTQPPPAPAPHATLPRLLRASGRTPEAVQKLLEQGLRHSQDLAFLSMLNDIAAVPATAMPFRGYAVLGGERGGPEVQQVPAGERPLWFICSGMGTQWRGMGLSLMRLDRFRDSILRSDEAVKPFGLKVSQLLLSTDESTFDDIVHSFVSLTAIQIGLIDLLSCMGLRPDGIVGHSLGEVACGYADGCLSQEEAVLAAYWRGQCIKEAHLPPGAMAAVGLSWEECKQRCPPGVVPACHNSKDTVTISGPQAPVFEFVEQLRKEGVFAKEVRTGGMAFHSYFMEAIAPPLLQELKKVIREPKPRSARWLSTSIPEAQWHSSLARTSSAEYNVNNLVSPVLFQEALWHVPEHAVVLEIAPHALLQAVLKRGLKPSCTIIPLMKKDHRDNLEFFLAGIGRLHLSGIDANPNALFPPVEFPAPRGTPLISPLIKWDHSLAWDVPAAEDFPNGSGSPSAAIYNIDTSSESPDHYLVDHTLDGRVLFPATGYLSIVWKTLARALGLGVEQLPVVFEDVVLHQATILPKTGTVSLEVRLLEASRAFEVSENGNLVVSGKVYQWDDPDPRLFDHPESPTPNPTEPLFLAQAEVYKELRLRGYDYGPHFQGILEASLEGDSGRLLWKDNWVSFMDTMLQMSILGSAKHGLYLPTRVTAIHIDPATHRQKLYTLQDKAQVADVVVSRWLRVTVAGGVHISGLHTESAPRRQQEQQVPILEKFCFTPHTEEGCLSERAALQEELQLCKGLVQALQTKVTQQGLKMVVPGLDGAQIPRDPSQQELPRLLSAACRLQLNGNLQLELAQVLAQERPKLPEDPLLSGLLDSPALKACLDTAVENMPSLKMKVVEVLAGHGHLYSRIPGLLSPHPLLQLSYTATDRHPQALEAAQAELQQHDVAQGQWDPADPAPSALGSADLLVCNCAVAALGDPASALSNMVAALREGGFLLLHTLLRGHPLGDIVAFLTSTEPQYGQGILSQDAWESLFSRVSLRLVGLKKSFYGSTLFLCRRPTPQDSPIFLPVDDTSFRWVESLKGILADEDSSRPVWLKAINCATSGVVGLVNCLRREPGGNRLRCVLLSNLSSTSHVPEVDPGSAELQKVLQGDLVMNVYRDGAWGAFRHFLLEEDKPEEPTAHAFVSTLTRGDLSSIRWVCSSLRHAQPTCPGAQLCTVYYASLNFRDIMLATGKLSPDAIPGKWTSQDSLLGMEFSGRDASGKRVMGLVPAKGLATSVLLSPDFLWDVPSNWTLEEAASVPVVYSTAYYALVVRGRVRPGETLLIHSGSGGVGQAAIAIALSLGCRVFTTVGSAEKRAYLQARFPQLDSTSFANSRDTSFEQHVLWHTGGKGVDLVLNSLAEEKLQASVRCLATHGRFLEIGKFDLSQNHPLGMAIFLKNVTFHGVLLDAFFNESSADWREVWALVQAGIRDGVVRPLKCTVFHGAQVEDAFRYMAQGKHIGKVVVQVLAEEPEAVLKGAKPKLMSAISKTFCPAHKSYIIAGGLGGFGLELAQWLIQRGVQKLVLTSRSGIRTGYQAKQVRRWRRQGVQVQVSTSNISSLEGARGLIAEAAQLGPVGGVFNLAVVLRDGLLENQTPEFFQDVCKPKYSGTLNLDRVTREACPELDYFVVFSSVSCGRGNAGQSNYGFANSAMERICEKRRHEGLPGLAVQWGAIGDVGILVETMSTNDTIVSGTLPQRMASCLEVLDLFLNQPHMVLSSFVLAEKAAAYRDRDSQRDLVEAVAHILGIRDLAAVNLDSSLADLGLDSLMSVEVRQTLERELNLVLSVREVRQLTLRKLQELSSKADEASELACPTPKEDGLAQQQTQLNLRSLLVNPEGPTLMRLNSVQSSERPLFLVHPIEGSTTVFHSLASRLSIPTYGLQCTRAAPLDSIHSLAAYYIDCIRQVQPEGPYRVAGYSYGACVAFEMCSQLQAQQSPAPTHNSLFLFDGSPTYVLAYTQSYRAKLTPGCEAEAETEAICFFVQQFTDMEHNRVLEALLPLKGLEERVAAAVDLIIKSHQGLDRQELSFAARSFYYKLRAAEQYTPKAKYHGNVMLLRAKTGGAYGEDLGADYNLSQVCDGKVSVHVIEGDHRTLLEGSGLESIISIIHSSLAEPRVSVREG
Myeloid diff MLP: myeloid differentiation induction; calls only at 10 µM; AID 624256; ER-HoxA9 myeloid progenitors, lysozyme-GFP differentiation, flow cytometry; actives 1% (n = 360,000);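 active = normalized GFP-positive differentiation at or above the plate's own cutoff, the solvent-only control mean plus 3 SD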;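 also: cells exposed to compound for four days before flow analysis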
Myeloid diff: compounds promoting myeloid differentiation. ER-HoxA9 myeloid progenitors, GFP/Mac1 double-positive flow. actives 2% (n = 2,300). shares compounds with Myeloid diff MLP. calls only;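 active = share of green or green-and-red cells above 9 and 9% in run 1 or 4 and 3% in run 2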
GFP autofluor: flagged as fluorescent in myeloid differentiation counter-screen | shares compounds with Myeloid diff MLP | ER-HoxA9 myeloid progenitors, no estrogen, GFP autofluorescence flow cytometry; vehicle wells 0%, positive control 100% | fluorescence response, % (concentration not given with the values) | actives 7.4% (n = 2,300);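 active = over 5% cells positive for green fluorescent reporter, or over 2% positive for both it and APC stain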
Numbers stand for hits. Shown are actives, neighbours in structure and some others; about 3.6% of the full set was active somewhere.

Results for COc1ccc(N2C(=O)CC(NCCNc3ccc([N+](=O)[O-])cn3)C2=O)cc1 (stereo not given) ?
CendR NRP1 mod: inactive; CRFR2-BP antag: inactive; NadD inh: inactive; FAS-TE inh: inactive; Myeloid diff MLP: inactive; Myeloid diff: inactive; GFP autofluor: inactive

What do the screens show for `Cc1ccc(NC(=S)N(CCCN2CCCC2)Cc2cccn2Cc2ccc(Cl)cc2)cc1C`?
CendR NRP1 mod: inactive; CRFR2-BP antag: inactive; NadD inh: inactive; FAS-TE inh: inactive; Myeloid diff MLP: inactive

Results for CC(=O)Nc1nc(-c2ccccc2)nc(-c2ccccc2OC(C)=O)n1 ?
CendR NRP1 mod: inactive; CRFR2-BP antag: inactive; NadD inh: inactive; FAS-TE inh: inactive; Myeloid diff MLP: active; Myeloid diff: inactive; GFP autofluor: inactive

What do the screens show for `Cc1ccc(S(=O)(=O)N2C[C@@H]3CCCC[C@@H]3[C@@H](C)[C@H]2c2cn(Cc3ccccc3)c3ccccc23)cc1`?
CendR NRP1 mod: inactive; CRFR2-BP antag: inactive; NadD inh: inactive; FAS-TE inh: inactive; Myeloid diff MLP: inconclusive

How did CCOc1ccc(N(CC(=O)Nc2ccc(C)cc2)S(=O)(=O)c2c(C)noc2C)cc1 do in these assays?
CendR NRP1 mod: inactive; CRFR2-BP antag: inactive; NadD inh: inactive; FAS-TE inh: inactive; Myeloid diff MLP: active; Myeloid diff: inactive; GFP autofluor: inactive

Results for COc1cc(C(=O)N2CCCC(C)(C(=O)NS(=O)(=O)C3CC3)C2)cc(OC)c1OC (stereo not given) ?
CendR NRP1 mod: inactive; NadD inh: inactive; FAS-TE inh: inactive; Myeloid diff MLP: inactive

How did NS(=O)(=O)c1ccc(CNC(=O)c2ccc3c(c2)OCO3)cc1 do in these assays?
CendR NRP1 mod: inactive; CRFR2-BP antag: inactive; NadD inh: inactive; FAS-TE inh: inactive; Myeloid diff MLP: inactive

How did CCCc1nc2c(C)cc(Br)cn2c1Cc1ccc(OC)cc1C do in these assays?
CendR NRP1 mod: inactive; NadD inh: inactive; FAS-TE inh: inactive; Myeloid diff MLP: inactive

Results for CCSc1nc2sc3c(c2c(=O)n1-c1ccccc1)CCN(C(C)C)C3 ?
CendR NRP1 mod: inactive; CRFR2-BP antag: inactive; NadD inh: inactive; FAS-TE inh: inactive; Myeloid diff MLP: active; Myeloid diff: inactive; GFP autofluor: inactive

What do the screens show for `CC1(C)Cc2c(cnn2-c2ccccc2)C(NC(=O)C2(C(N)=O)CC2)C1` (stereo not given)?
CendR NRP1 mod: inactive; CRFR2-BP antag: inactive; NadD inh: inactive; FAS-TE inh: inactive; Myeloid diff MLP: active; Myeloid diff: inactive; GFP autofluor: inactive

Results for C[C@H](CO)N1C[C@H](C)[C@@H](CN(C)S(=O)(=O)c2ccc(F)cc2)Oc2ccc(NC(=O)C3CCCCC3)cc2C1=O ?
CendR NRP1 mod: inactive; CRFR2-BP antag: inactive; NadD inh: inactive; FAS-TE inh: inactive; Myeloid diff MLP: inactive; Myeloid diff: inactive; GFP autofluor: inactive

What do the screens show for `O=C1/C(=C\c2ccco2)SC(=S)N1Cc1ccccc1`?
CendR NRP1 mod: inactive; CRFR2-BP antag: inactive; NadD inh: inactive; FAS-TE inh: inactive; Myeloid diff MLP: inactive; Myeloid diff: inactive; GFP autofluor: inactive

What do the screens show for `COC(=O)[C@]1(CC(C)C)N[C@H](c2ccc(-c3ccc4c(c3)OCO4)cc2)[C@@H]2C(=O)N(C)C(=O)[C@@H]21`?
CendR NRP1 mod: inactive; CRFR2-BP antag: inactive; NadD inh: inactive; FAS-TE inh: inactive; Myeloid diff MLP: inactive

What do the screens show for `Cc1ccc(C)c(N2CCN(C(=O)CCc3nc(-c4cccc(Cl)c4)no3)CC2)c1`?
CendR NRP1 mod: inactive; CRFR2-BP antag: inactive; NadD inh: inactive; FAS-TE inh: inactive; Myeloid diff MLP: inactive

How did O=C(Nc1ccc(Cl)cc1)C1CC(=O)n2c(nc3ccccc32)N1 (stereo not given) do in these assays?
CendR NRP1 mod: inactive; CRFR2-BP antag: inactive; NadD inh: inactive; FAS-TE inh: inactive; Myeloid diff MLP: inactive

What do the screens show for `CC(C)C[C@@H]1Cc2[nH][nH]c(=O)c2[C@H](C(C)C)O1`?
CendR NRP1 mod: inactive; NadD inh: inactive; FAS-TE inh: inactive; Myeloid diff MLP: inactive

How did O=C(CSc1nc(=O)n(CCCN2CCOCC2)c2c1CCCC2)Nc1ccc(F)cc1F do in these assays?
CendR NRP1 mod: inactive; CRFR2-BP antag: inactive; NadD inh: inactive; FAS-TE inh: inactive; Myeloid diff MLP: active; Myeloid diff: inactive; GFP autofluor: inactive

What do the screens show for `CC[n+]1c(/C=C/c2ccc(OC)c(OC)c2)ccc2ccccc21`?
CendR NRP1 mod: inactive; CRFR2-BP antag: inactive; NadD inh: inactive; FAS-TE inh: inactive; Myeloid diff MLP: active; Myeloid diff: inactive; GFP autofluor: inactive

How did COc1cccc(C2CC(c3ccccc3)=NN2S(=O)(=O)c2ccc(C)cc2)c1OC (stereo not given) do in these assays?
CendR NRP1 mod: inactive; CRFR2-BP antag: inactive; NadD inh: inactive; FAS-TE inh: inactive; Myeloid diff MLP: active; Myeloid diff: inactive; GFP autofluor: 92.7

What do the screens show for `O=C(COC(=O)c1ccc(F)c(S(=O)(=O)N2CCOCC2)c1)c1ccc(Cl)cc1`?
CendR NRP1 mod: inactive; CRFR2-BP antag: inactive; NadD inh: inactive; FAS-TE inh: inactive; Myeloid diff MLP: inactive

Results for CCS(=O)(=O)N1N=C(c2cccc(NS(C)(=O)=O)c2)CC1c1ccccc1 (stereo not given) ?
CendR NRP1 mod: inactive; CRFR2-BP antag: inactive; NadD inh: inactive; FAS-TE inh: inactive; Myeloid diff MLP: active; Myeloid diff: inactive; GFP autofluor: 97

What do the screens show for `C#CC[N+](CC)(CC)CC#Cc1cccc(Cl)c1`?
CendR NRP1 mod: inactive; CRFR2-BP antag: inactive; NadD inh: inactive; FAS-TE inh: inactive; Myeloid diff MLP: active; Myeloid diff: inactive; GFP autofluor: inactive

How did CC(=O)N/N=C/c1cc(C(C)(C)C)cc(/C=N/NC(C)=O)c1O do in these assays?
CendR NRP1 mod: 35.0; CRFR2-BP antag: inactive; NadD inh: inactive; FAS-TE inh: inactive; Myeloid diff MLP: active; Myeloid diff: inactive; GFP autofluor: inactive

Results for Cc1nc(N)c(C#N)c(-c2cccnc2)c1C ?
CendR NRP1 mod: inactive; CRFR2-BP antag: inactive; NadD inh: inactive; FAS-TE inh: inactive; Myeloid diff MLP: active; Myeloid diff: inactive; GFP autofluor: inactive

Results for CC(C)CNC(=O)C1(C)CCCCCN1C(=O)c1cc(C#N)cs1 (stereo not given) ?
CendR NRP1 mod: inactive; NadD inh: inactive; FAS-TE inh: inactive; Myeloid diff MLP: inactive

Results for COC(=O)c1ccc(S(=O)(=O)N2CCCCCC2)n1C ?
CendR NRP1 mod: inactive; CRFR2-BP antag: inactive; NadD inh: inactive; FAS-TE inh: inactive; Myeloid diff MLP: inactive

What do the screens show for `CC(C)(C)c1nc(CN2CCCCC2)cc(CN2CCCCC2)c1O`?
CendR NRP1 mod: inactive; CRFR2-BP antag: 81; NadD inh: inactive; FAS-TE inh: inactive; Myeloid diff MLP: active; Myeloid diff: inactive; GFP autofluor: inactive
